Test results from PubChem BioAssay (EPA / NIEHS).
Activity calls are given as the source filed them. The calls were made as follows: active = hit-call score of the fitted dose curve at least 0.9, where 1 is the maximum; inactive = score below 0.9.

Key:
[1] = BSK_hDFCGF_SRB: Viability Assessment in the BioMAP Diversity Plus: hDFCGF Assay (AID 2283061); details: primary human foreskin fibroblasts;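 also: cells exposed to compound for 24 h before the read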
Summary of the method: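 Primary human foreskin fibroblasts; 24 h post-dose; fixed 10% TCA, stained 0.1% SRB, A560 read; total protein as overt cytotoxicity measure; curves fit bidirectionally vs DMSO control.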

[2] = read-out: TIMP metallopeptidase inhibitor 1 (TIMP1), TIMP1 (gene 7076); assay: BSK_hDFCGF_TIMP1: BioMAP Diversity Plus: hDFCGF Assay for TIMP metallopeptidase inhibitor 1 (TIMP1) Biomarker Activity (AID 2283062); details: primary human foreskin fibroblasts; actives raise or lower the signal
Summary of the method: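 ELISA readout of TIMP-1 from human dermal foreskin fibroblast cultures 24 h post-dosing. Curves were fitted in both directions against DMSO baseline, with SRB total-protein staining in parallel cultures as a cytotoxicity check.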

[3] = read-out: Monokine induced gamma interferon (MIG), CXCL9 (gene 4283); assay: BSK_hDFCGF_MIG: BioMAP Diversity Plus: hDFCGF Assay for Monokine induced gamma interferon (MIG) Biomarker Activity (AID 2283063); details: primary human foreskin fibroblasts; actives raise or lower the signal
Summary of the method: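 Fibroblasts (human foreskin, primary) dosed, 24 h, MIG by ELISA; fit bidirectional vs DMSO.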

[4] = read-out: Matrix Metallopeptidase 1 (MMP1), MMP1 (gene 4312); assay: BSK_hDFCGF_MMP1: BioMAP Diversity Plus: hDFCGF Assay for Matrix Metallopeptidase 1 (MMP1) Biomarker Activity (AID 2283064); details: primary human foreskin fibroblasts; actives raise or lower the signal
Summary of the method: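 hDFCGF primary fibroblasts (human foreskin); chemical added; 24 h; MMP1 by ELISA; bidirectional fit vs DMSO.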

[5] = read-out: Vascular cell adhesion molecule 1 (VCAM1), VCAM1 (gene 7412); assay: BSK_hDFCGF_VCAM1: BioMAP Diversity Plus: hDFCGF Assay for Vascular cell adhesion molecule 1 (VCAM1) Biomarker Activity (AID 2283065); details: primary human foreskin fibroblasts; actives raise or lower the signal;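 as to AC50: VCAM-1 protein level quantified by ELISA after 24 h chemical exposure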
Summary of the method: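 ELISA read-out of VCAM-1 on human skin fibroblasts, 24 h post-dose; gain or loss of signal fitted bidirectionally against DMSO baseline.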

[6] = read-out: Intercellular Adhesion Molecule 1 (ICAM1), ICAM1 (gene 3383); assay: BSK_KF3CT_ICAM1: BioMAP Diversity Plus: KF3CT Assay for Intercellular Adhesion Molecule 1 (ICAM1) Biomarker Activity (AID 2283067); details: primary human keratinocytes with fibroblasts; actives raise or lower the signal
Summary of the method: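 ELISA readout of ICAM-1; KF3CT human skin co-culture (keratinocytes + foreskin fibroblasts), 24 h post-dose; gain/loss fit vs DMSO baseline.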

[7] = read-out: Interferon-gamma inducible Protein 10 (IP10), CXCL10 (gene 3627); assay: BSK_KF3CT_IP10: BioMAP Diversity Plus: KF3CT Assay for Interferon-gamma inducible Protein 10 (IP10) Biomarker Activity (AID 2283068); details: primary human keratinocytes with fibroblasts; actives raise or lower the signal
Summary of the method: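 Signal is secreted/surface IP-10 by ELISA in a human primary skin co-culture of keratinocytes and foreskin fibroblasts, taken 24 h post-dosing; DMSO served as negative control.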

[8] = BSK_KF3CT_SRB: Viability Assessment in the BioMAP Diversity Plus: KF3CT Assay (AID 2283069); details: primary human keratinocytes with fibroblasts;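 also: total protein by sulforhodamine B staining as a cytotoxicity measure; read 24 h after compound addition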
Summary of the method: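 Keratinocytes co-cultured with foreskin fibroblasts (human primary); chemical added, 24 h; fix 10% TCA, stain 0.1% SRB, A560. Bidirectional fit vs DMSO.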

[9] = read-out: Interleukin-1 alpha (IL1a), IL1A (gene 3552); assay: BSK_KF3CT_IL1a: BioMAP Diversity Plus: KF3CT Assay for Interleukin-1 alpha (IL1a) Biomarker Activity (AID 2283070); details: primary human keratinocytes with fibroblasts; actives raise or lower the signal
Summary of the method: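 Chemicals were dosed onto co-cultured human keratinocytes and foreskin fibroblasts, IL-1a was quantified by ELISA at 24 h, and activity was fitted in both directions relative to DMSO controls.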

[10] = read-out: TIMP metallopeptidase inhibitor 2 (TIMP2), TIMP2 (gene 7077); assay: BSK_KF3CT_TIMP2: BioMAP Diversity Plus: KF3CT Assay for TIMP metallopeptidase inhibitor 2 (TIMP2) Biomarker Activity (AID 2283071); details: primary human keratinocytes with fibroblasts; actives raise or lower the signal
Summary of the method: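 Human primary keratinocyte/foreskin fibroblast co-culture dosed with chemical and sampled at 24 h. TIMP-2 levels quantified by ELISA; bidirectional fitting against DMSO negative control as baseline.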

[11] = read-out: Transforming growth factor beta 1 (TGFb1), TGFB1 (gene 7040); assay: BSK_KF3CT_TGFb1: BioMAP Diversity Plus: KF3CT Assay for Transforming growth factor beta 1 (TGFb1) Biomarker Activity (AID 2283072); details: primary human keratinocytes with fibroblasts; actives raise or lower the signal
Summary of the method: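 Human keratinocyte plus foreskin fibroblast primary co-culture, dosed with chemical for 24 h. TGF-b1 quantified by ELISA. Activity fitted bidirectionally against DMSO negative control as baseline.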

[12] = read-out: C-C motif chemokine 2 (Homo sapiens) (UniProt P13500); assay: BSK_KF3CT_MCP1: BioMAP Diversity Plus: KF3CT Assay for Monocyte Chemoattractant Protein 1 (MCP1/CCL2) Biomarker Activity (AID 2283073); details: primary human keratinocytes with fibroblasts; actives raise or lower the signal
Summary of the method: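 KF3CT skin co-culture (keratinocytes/foreskin fibroblasts), 24 h post-dose; MCP-1 by ELISA; gain/loss of signal fit bidirectionally vs DMSO baseline.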

[13] = read-out: Matrix Metallopeptidase 9 (MMP9), MMP9 (gene 4318); assay: BSK_KF3CT_MMP9: BioMAP Diversity Plus: KF3CT Assay for Matrix Metallopeptidase 9 (MMP9) Biomarker Activity (AID 2283074); details: primary human keratinocytes with fibroblasts; actives raise or lower the signal;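 as to AC50: MMP9 protein level quantified by ELISA in the co-culture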
Summary of the method: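 Human keratinocyte/foreskin fibroblast co-culture; compound added; 24 h; MMP-9 by ELISA; bidirectional fit vs DMSO baseline.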

[14] = read-out: urokinase plasminogen activator (uPA), PLAU (gene 5328); assay: BSK_KF3CT_uPA: BioMAP Diversity Plus: KF3CT Assay for urokinase plasminogen activator (uPA) Biomarker Activity (AID 2283075); details: primary human keratinocytes with fibroblasts; actives raise or lower the signal
Summary of the method: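 ELISA readout of uPA, analyzed for signal gain or loss relative to DMSO, from a human primary keratinocyte–foreskin fibroblast co-culture measured 24 h after chemical treatment.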

CD40, CD40 (gene 958) = assay: BSK_LPS_CD40: BioMAP Diversity Plus: LPS Assay for CD40 Biomarker Activity (AID 2283076); details: primary human HUVEC with PBMC; actives raise or lower the signal
Summary of the method: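 ELISA readout of CD40 in HUVEC/PBMC co-culture (BSK_LPS system), 24 h post-dosing; bidirectional curve fit, DMSO baseline; parallel SRB total-protein staining for cytotoxicity.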

[15] = read-out: E-selectin (Homo sapiens) (UniProt P16581); assay: BSK_LPS_Eselectin: BioMAP Diversity Plus: LPS Assay for Eselectin Biomarker Activity (AID 2283077); details: primary human HUVEC with PBMC; actives raise or lower the signal
Summary of the method: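 ELISA readout of E-selectin, 24 h post-dose, HUVEC + PBMC co-culture (LPS system). Gain or loss of signal vs DMSO baseline, bidirectional fit.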

[16] = read-out: Interleukin-8 (IL8), CXCL8 (gene 3576); assay: BSK_LPS_IL8: BioMAP Diversity Plus: LPS Assay for Interleukin-8 (IL8) Biomarker Activity (AID 2283078); details: primary human HUVEC with PBMC; actives raise or lower the signal
Summary of the method: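 HUVEC + PBMC co-culture, LPS-activated; test chemicals dosed, IL-8 read by ELISA at 24 h. Bidirectional curve fit vs DMSO baseline (gain or loss of signal).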

[17] = BSK_LPS_SRB: Viability Assessment in the BioMAP Diversity Plus: LPS Assay (AID 2283079); details: primary human HUVEC with PBMC;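 also: total protein by sulforhodamine B absorbance as a cytotoxicity measure; measured one day after compound addition; fitted in both directions against DMSO so loss or gain of signal counts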
Summary of the method: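 HUVEC + PBMC co-culture, LPS-stimulated; compound 24 h. 10% TCA fix, 0.1% SRB stain, A560. Bidirectional fit vs DMSO.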

[18] = read-out: Interleukin-1 alpha (IL1a), IL1A (gene 3552); assay: BSK_LPS_IL1a: BioMAP Diversity Plus: LPS Assay for Interleukin-1 alpha (IL1a) Biomarker Activity (AID 2283080); details: primary human HUVEC with PBMC; actives raise or lower the signal
Summary of the method: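 HUVEC/PBMC co-culture, LPS system; 24 h after dosing; IL-1a by ELISA; gain or loss of signal fitted bidirectionally vs DMSO baseline.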

Measured: AC50

Sequence of E-selectin (Homo sapiens) (P16581 whole entry, looked up): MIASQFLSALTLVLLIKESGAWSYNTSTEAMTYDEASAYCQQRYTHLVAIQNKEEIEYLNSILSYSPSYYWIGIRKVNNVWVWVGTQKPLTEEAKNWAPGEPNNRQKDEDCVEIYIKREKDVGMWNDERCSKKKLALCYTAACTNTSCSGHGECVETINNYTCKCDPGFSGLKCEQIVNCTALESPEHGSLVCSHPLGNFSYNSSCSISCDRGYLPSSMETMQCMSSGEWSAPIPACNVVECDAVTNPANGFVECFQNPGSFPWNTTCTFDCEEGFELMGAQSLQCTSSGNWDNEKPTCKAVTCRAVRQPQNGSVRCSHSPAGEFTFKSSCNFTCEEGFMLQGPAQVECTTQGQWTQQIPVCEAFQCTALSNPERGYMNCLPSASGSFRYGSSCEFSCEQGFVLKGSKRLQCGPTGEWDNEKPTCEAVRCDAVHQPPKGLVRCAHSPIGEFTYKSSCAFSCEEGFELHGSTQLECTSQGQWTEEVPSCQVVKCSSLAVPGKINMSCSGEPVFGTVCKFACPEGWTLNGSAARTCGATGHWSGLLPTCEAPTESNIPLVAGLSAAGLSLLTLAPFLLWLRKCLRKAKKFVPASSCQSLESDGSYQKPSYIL

CC(C)CCCCCCOC(=O)c1ccccc1C(=O)OCCCCCCC(C)C
active: [9] 1.58 µM
inactive: all other assays above

CCCCCCCCc1ccc(O)cc1
active: [1] 26.4 µM | [2] 33.3 µM | [3] 34.8 µM | [4] 31.9 µM | [5] 27.9 µM | [7] 29.5 µM | [8] 27.7 µM | [9] 25 µM | [10] 30 µM | [11] 22.4 µM | [13] 28.8 µM | [14] 31.6 µM | CD40, CD40 (gene 958) 31.5 µM | [15] 37.8 µM | [16] 36.5 µM | [17] 34.1 µM | [18] 31 µM

CCC(=O)C(CC(C)N(C)C)(c1ccccc1)c1ccccc1 (stereo not given)
inactive: all assays above

Nc1cccc2ccccc12
active: [1] 32 µM | [2] 27.7 µM | [4] 33.1 µM | [5] 25.9 µM | [13] 20 µM
not listed: [6] | [12]
inactive: all other assays above

CCOP(=S)(OCC)Oc1nc(Cl)c(Cl)cc1Cl
active: [4] 4.93 µM | [5] 7.1 µM | CD40, CD40 (gene 958) 20 µM
not listed: [6]
inactive: all other assays above
